In PubChem BioAssay (NCATS):
Results filed as inconclusive are left out. Calls of active or inactive are those of the source. Unless noted, calls come from the whole dose curve; as a rule, active = well fitted curve in the direction sought with a large enough effect; inconclusive = small, poorly fitted or top-dose-only effect, or another doubt; inactive = no such curve, though single readings can be large; an effect the other way counts as inactive or inconclusive.

Columns and labels:
[1] = Cell Viability - Mesenchymal (AID 546); settings: mesenchymal cells viability, qHTS; series mostly up to 91.7 µM;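 note: cells exposed to compound for 40 hours before reading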
Method in brief: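 Human renal mesenchymal cells (glomerulus-derived), 1000 cells/well, 5 hr 37 °C pre-incubation; compound 40 hr, 37 °C; CellTiter-Glo, 20 min RT; luminescence; AC50 via Hill equation.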

[2] = Cellular Toxicity (caspase-3) HepG2 (AID 654); settings: HepG2 caspase-3 activation, luminescence; series mostly up to 92.2 µM;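 note: cells exposed to compound for 16 hours before reading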
Method in brief: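 Luminescent Caspase-Glo 3/7 readout after 16 hr compound exposure of human hepatocellular carcinoma HepG2 cells at 37 °C; qHTS concentration-response, normalized DMSO = 0%, 100 uM tamoxifen = 100%; AC50 by standard Hill equation.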

[3] = Cellular Toxicity (caspase-3) Jurkat (AID 655); settings: Jurkat caspase-3 activation, luminescence; series mostly up to 92.2 µM;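 note: cells exposed to compound for 16 h at 37 °C before reading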
Method in brief: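 5000 Jurkat cells/well; compound 16 hr, 37 °C; Caspase-Glo 3/7 added, 20 min RT; luminescence read. Norm: DMSO = 0%, tamoxifen 100 uM = 100%. AC50, Hill model.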

[4] = Cellular Toxicity (caspase-3) HUV-EC-C (AID 656); settings: HUV-EC-C cells, caspase-3 activation (apoptosis), vehicle = 0, 100 µM tamoxifen = 100%; series mostly up to 92.2 µM
Method in brief: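 qHTS; HUV-EC-C, 1000 cells/well; 5 hr settle, 16 hr cmpd, 37°C; Caspase-Glo 3/7, 20 min RT; luminescence. Norm: DMSO = 0%, tamoxifen 100 uM = 100%. Hill-fit AC50.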

[5] = Cellular Toxicity (caspase-3) SHSY5Y (AID 657); settings: SH-SY5Y caspase-3 activation, DMSO zero, 10 µM staurosporine = 100%; series mostly up to 91.7 µM;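 note: cells exposed to compound for 16 hours at 37 °C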
Method in brief: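 qHTS, SH-SY5Y, 1500 cells/well, 5 h pre-incubation 37 °C; compound 16 h 37 °C; Caspase-Glo 3/7 1 h RT; luminescence. Norm.: DMSO = 0, 10 uM staurosporine = 100%. Hill fit → AC50.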

[6] = Cellular Toxicity (caspase-3) BJ (AID 658); settings: BJ fibroblasts, luminescence, normalized: DMSO 0%, staurosporine 100%; series mostly up to 91.7 µM;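 note: cells exposed to compound for 16 hours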
Method in brief: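 qHTS, BJ fibroblasts, 1000 cells/well; 5 hr preincubation, 16 hr compound, 37 °C; Caspase-Glo 3/7 reagent, 1 hr RT; luminescence. DMSO = 0%, 10 uM staurosporine = 100%. Hill-equation AC50.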

[7] = Cellular Toxicity (caspase-3) MRC-5 (AID 659); settings: MRC-5 cells, luminescence; Potency: caspase-3 activation; series mostly up to 91.7 µM
Method in brief: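 MRC-5 fibroblasts, 1500/well; 16 h cpd, 37 °C; Caspase-Glo 3/7, 1 h RT; lumi read. Norm: DMSO = 0%, 10 uM staurosporine = 100%. Hill-fit AC50 from qHTS conc-response.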

[8] = Cellular Toxicity (caspase-3) Mesangial (AID 660); settings: mesangial cells, normalized: DMSO 0%, 100 µM tamoxifen 100%; series mostly up to 91.7 µM;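 note: combined caspase 3 and 7 activity read by Caspase-Glo luminescence; cells exposed to compound for 16 h before the caspase read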
Method in brief: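 Luminescent Caspase-Glo 3/7 readout (aminoluciferin substrate cleavage, 20 min RT) after 16 h compound exposure at 37 °C of normal human mesangial cells. Signal increase normalized between DMSO basal and 100 uM tamoxifen; Hill-equation AC50.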

[9] = Cellular Toxicity (caspase-3) SK-N-SH (AID 661); settings: SK-N-SH caspase-3 activation, qHTS, DMSO as zero, staurosporine as full; series mostly up to 91.7 µM;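 note: cells exposed to compound for 16 hours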
Method in brief: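 Luminescent Caspase-Glo 3/7 read-out after 16 hr compound exposure of SK-N-SH neuroblastoma cells at 37 °C. Signal increase normalized to DMSO (basal) and 10 uM staurosporine (100%); AC50 from Hill equation fits of qHTS concentration-response data.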

[10] = molecular target: 3',5'-cyclic-AMP phosphodiesterase 4B (Homo sapiens) (UniProt Q07343); assay: qHTS Assay for Inhibitors of PDE-IV (AID 607; active = well fitted activation curve with a large enough effect in the main read-out, with a control signal flat, not every such curve was filed as active); settings: HEK293 ACTOne CNG channel cells, membrane potential fluorescence; series mostly up to 22.9 µM
Method in brief: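 Cell-based read-out of cAMP via a modified cyclic nucleotide-gated channel and membrane potential dye (535/590 nm) in HEK293 cells expressing PDE4 endogenously. Compounds tested up to 22.9 uM final; 100 uM RO 20-1724 reference.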

Measured: Potency

Sequence of 3',5'-cyclic-AMP phosphodiesterase 4B (Homo sapiens) (Q07343 whole entry, looked up): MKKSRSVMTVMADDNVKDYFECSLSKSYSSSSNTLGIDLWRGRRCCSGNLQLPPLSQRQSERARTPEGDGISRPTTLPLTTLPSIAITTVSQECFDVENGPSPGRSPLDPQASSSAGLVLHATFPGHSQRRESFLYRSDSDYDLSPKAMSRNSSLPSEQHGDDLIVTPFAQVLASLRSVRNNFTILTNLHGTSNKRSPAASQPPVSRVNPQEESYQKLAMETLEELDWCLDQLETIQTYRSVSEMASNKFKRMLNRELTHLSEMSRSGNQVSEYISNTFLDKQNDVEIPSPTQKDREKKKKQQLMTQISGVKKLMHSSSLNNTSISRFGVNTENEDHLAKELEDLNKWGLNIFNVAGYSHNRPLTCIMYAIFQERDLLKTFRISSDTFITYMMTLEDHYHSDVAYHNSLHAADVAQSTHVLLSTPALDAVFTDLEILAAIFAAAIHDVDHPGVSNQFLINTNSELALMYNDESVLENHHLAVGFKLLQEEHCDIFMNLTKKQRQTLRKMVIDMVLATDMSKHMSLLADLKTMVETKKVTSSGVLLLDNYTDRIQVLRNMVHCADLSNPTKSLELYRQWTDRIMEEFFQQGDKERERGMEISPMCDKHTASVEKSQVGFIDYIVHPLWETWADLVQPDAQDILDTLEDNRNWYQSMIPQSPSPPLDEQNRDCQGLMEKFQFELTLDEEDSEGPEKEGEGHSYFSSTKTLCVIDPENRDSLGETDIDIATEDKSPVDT

Cc1cc2nc3c(=O)[nH]c(=O)nc-3n(C[C@H](O)[C@H](O)[C@H](O)CO)c2cc1C
inactive: [1] | [2] | [3] | [4] | [5] | [6] | [7] | [8] | [9]

CCCCOC(=O)c1ccc(O)cc1
inactive: [1] | [10] | [2] | [3] | [4] | [5] | [6] | [7] | [8] | [9]

O=C1O[C@H]([C@@H](O)CO)C(O)=C1O
inactive: [1] | [2] | [3] | [4] | [5] | [6] | [7] | [8] | [9]

CCCCCCCCCCCCCCCC(=O)NCCO
inactive: [10]

COc1ccc(Cl)cc1C(=O)NCCc1ccc(S(=O)(=O)NC(=O)NC2CCCCC2)cc1
inactive: [10]

CCCCOc1cc(C(=O)OCCN(CC)CC)ccc1N
inactive: [10]

[Cl][In]([Cl])[Cl]
inactive: [1] | [2] | [3] | [4] | [5] | [6] | [7] | [8] | [9]

CC1=C(CC(=O)O)c2cc(F)ccc2/C1=C\c1ccc(S(C)=O)cc1 (stereo not drawn)
inactive: [10]

COc1ccccc1O
inactive: [1] | [2] | [3] | [4] | [5] | [6] | [7] | [8] | [9]

CN(C)CCCN1c2ccccc2Sc2ccc(Cl)cc21
inactive: [10]

NCCNCCNCCN
inactive: [1] | [2] | [3] | [4] | [5] | [6] | [7] | [8] | [9]

Cc1cc(N)c2ccccc2[n+]1CCCCCCCCCC[n+]1c(C)cc(N)c2ccccc21
inactive: [10]

CC(C)NC[C@H](O)c1ccc(O)c(O)c1
inactive: [10]

COC(=O)C1=C(C)NC(C)=C(C(=O)OC)C1c1ccccc1[N+](=O)[O-]
inactive: [1] | [10] | [2] | [3] | [4] | [6] | [7] | [8] | [9]

CC(=O)c1ccc2c(c1)N(CCCN(C)C)c1ccccc1S2
inactive: [10]

Oc1cccc(O)c1
inactive: [1] | [2] | [3] | [4] | [5] | [6] | [7] | [8] | [9]

NC(=O)N/N=C/c1ccc([N+](=O)[O-])o1
inactive: [1] | [2] | [3] | [4] | [5] | [6] | [7] | [8] | [9]

Cc1cc(CC(=O)O)n(C)c1C(=O)c1ccc(Cl)cc1
inactive: [1] | [10] | [2] | [3] | [4] | [5] | [6] | [7] | [8] | [9]

NC(=O)c1ncn([C@@H]2O[C@H](CO)[C@@H](O)[C@H]2O)n1
inactive: [1] | [2] | [3] | [4] | [5] | [6] | [7] | [8] | [9]

CCn1cc(C(=O)O)c(=O)c2cnc(N3CCNCC3)nc21
inactive: [10]

NCCNCCNCCNCCN
inactive: [1] | [2] | [3] | [4] | [5] | [6] | [7] | [8] | [9]

C[C@]12C[C@H](O)[C@H]3[C@@H](CCC4=CC(=O)CC[C@@]43C)[C@@H]1CC[C@@H]2C(=O)CO
inactive: [1] | [2] | [3] | [4] | [5] | [6] | [7] | [8] | [9]

CC1(C)[C@@H]2CC[C@@]1(C)C(=O)C2
inactive: [1] | [2] | [3] | [4] | [5] | [6] | [7] | [8] | [9]

CC12CCC(CC1)C(C)(C)O2
inactive: [1] | [2] | [3] | [4] | [5] | [6] | [7] | [8] | [9]

Nc1ccc(S(=O)(=O)Nc2nccs2)cc1
inactive: [1] | [10] | [2] | [3] | [4] | [5] | [6] | [7] | [8] | [9]

CCCCCCCCCCCCOS(=O)(=O)O
inactive: [1] | [2] | [3] | [4] | [5] | [6] | [7] | [8] | [9]

c1ccc(CN(CC2=NCCN2)c2ccccc2)cc1
inactive: [10]

CCN(CC)CCNC(=O)c1cc(Cl)c(N)cc1OC
inactive: [10]

O=C1c2c(O)cccc2Cc2cccc(O)c21
inactive: [2] | [3] | [4] | [5] | [6] | [7] | [8] | [9]

CCN(CC)CCOC(=O)C1(C2CCCCC2)CCCCC1
inactive: [10]

Cc1cccc(Nc2cc(Cl)nc(SCC(=O)O)n2)c1C
inactive: [10]

CCOc1ccc2ccccc2c1C(=O)N[C@@H]1C(=O)N2[C@@H]1SC(C)(C)[C@@H]2C(=O)O
inactive: [10]
